In PubChem BioAssay AID493170 (National Center for Advancing Translational Sciences (NCATS), 2011):
Results filed as inconclusive are left out. Where a call stands in place of a potency, no number is given. Calls of active or inactive are those of the source. The call rests on the fitted dose curve; in most records, active means well fitted inhibition curve with a large enough effect; inconclusive means small, poorly fitted or top-dose-only effect, or effect the other way; inactive means flat fitted curve, though single readings scatter.

The molecules below were run against Ubiquitin carboxyl-terminal hydrolase 2 (Homo sapiens) (UniProt O75604) (assay: Ub-rhodamine 110 based assay for inhibitors Ubiquitin-specific Protease USP2a). Details: USP2a Ub-rhodamine110 cleavage, fluorescence; series mostly up to 38.3 µM.
Outline: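 5 nM USP2a preincubated with compounds for 30 min at RT in 20 mM Tris-HCl pH 8.0, 2 mM CaCl2, 2 mM beta-mercaptoethanol, 0.05% CHAPS. Cleavage of 150 nM Ub-rhodamine 110 read kinetically (Ex 485/Em 531) for 7 min.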
Further: nearly all actives have a fitted effect of over 50% in size.
Potency means the concentration at half of the fitted maximal effect.

Chain of Ubiquitin carboxyl-terminal hydrolase 2 (Homo sapiens) (O75604 whole entry, looked up): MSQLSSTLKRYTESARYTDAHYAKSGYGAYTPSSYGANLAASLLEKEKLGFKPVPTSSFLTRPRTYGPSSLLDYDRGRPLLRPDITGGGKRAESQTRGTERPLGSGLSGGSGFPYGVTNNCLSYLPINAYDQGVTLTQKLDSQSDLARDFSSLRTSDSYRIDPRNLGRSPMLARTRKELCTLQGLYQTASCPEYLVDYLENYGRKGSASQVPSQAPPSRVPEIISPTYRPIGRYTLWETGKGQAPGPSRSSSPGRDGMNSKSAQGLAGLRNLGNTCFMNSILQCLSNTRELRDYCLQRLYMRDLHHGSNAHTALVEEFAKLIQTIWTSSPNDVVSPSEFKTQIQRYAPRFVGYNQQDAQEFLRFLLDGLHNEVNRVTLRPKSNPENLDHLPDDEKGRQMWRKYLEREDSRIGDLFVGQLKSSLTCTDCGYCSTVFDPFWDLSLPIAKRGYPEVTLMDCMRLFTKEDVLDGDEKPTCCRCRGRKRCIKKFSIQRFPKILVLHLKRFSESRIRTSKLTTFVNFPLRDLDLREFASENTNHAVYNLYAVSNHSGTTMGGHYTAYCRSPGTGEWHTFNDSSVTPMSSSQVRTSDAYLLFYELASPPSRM

SMILES	Potency
CCN1C(=O)CSc2ccc(C(=O)NC3CCCCC3)cc21	inactive
COCCn1c(CN(Cc2ccccc2)Cc2ccccc2)nc2c1c(=O)n(C)c(=O)n2C	inactive
COc1ccc(CCNC(=O)Cc2cc(=O)[nH]c(=O)[nH]2)cc1OC	inactive
COC(=O)c1c(N2C(=O)CCC2=O)sc2c1CCCC2	inactive
C[C@H](CO)N1C[C@H](C)[C@@H](CN(C)S(=O)(=O)c2cn(C)cn2)Oc2ccc(NC(=O)Cn3cnnn3)cc2C1=O	inactive
O=C(COC(=O)c1ccc(F)c(S(=O)(=O)N2CCOCC2)c1)c1ccccc1	inactive
Cc1ccc(OCC(=O)Nc2ccc(N3CCCC3)cc2)cc1C	10 µM (active)
CC(C)(C)C(=O)Nc1c2c(nc3c1CCC3)CCCC2	inactive
COc1cccc(OC)c1-c1nn2c(-c3cc(-c4ccccc4)n[nH]3)nnc2s1	6.31 µM (active)
C=CCSC1=N/C(=C\C=C\c2ccco2)C(=O)S1	10 µM (active)
COc1ccc(C(=O)N/C(=C\c2cccs2)C(=O)N2CCN(C)CC2)cc1OC	inactive
COc1ccc(-c2cc(C(F)(F)F)nc(S(C)(=O)=O)n2)cc1	inactive
CCC(C)(C(=O)NC1CCCCC1)N(C(=O)C1CCC(=O)N1)c1ccccc1 (stereo not given)	inactive
COc1cccc(NC(=O)CSc2nncn2-c2ccccn2)c1	inactive
CCOc1ccc(NC(=O)c2ccc(NC(=O)COC(=O)c3ccc(NC(=O)CC#N)cc3)cc2)cc1	3.98 µM (active)
CCCNC(=O)CS(=O)Cc1nc(-c2ccccc2C)oc1C (stereo not given)	inactive
Cn1c(=O)c2c(nc(CN3CCN(C(=O)c4ccco4)CC3)n2CCCc2ccccc2)n(C)c1=O	inactive
CC(C)CC(=O)Nc1cccc(-c2nc3ccccc3o2)c1	inactive
COc1cc(C(=O)OC2CCCCC2=O)cc(OC)c1C (stereo not given)	11.2 µM (active)
Cc1ccc(-c2c(C#N)c(N)nc3c2CCCCC3)o1	inactive

SMILES	Potency
CC(C(=O)Nc1ccc(C(=O)O)c(O)c1)N1C(=O)/C(=C\c2ccco2)SC1=S (stereo not given)	10 µM (active)
Cc1cc(=O)n2[nH]c(-c3sccc3-n3c(C)ccc3C)cc2n1	10 µM (active)
Cc1ccc(C(=O)N/C(=C/c2ccco2)C(=O)Nc2cccc(C(=O)O)c2)cc1	inactive
CCCc1cc(=O)oc2cc(C)c(CN3CCCC3)c(O)c12	10 µM (active)
COc1cccc(C(=O)NC(C)c2ccc(-c3ccccc3)cc2)c1OC (stereo not given)	inactive
c1ccc(-c2nc3nc4ccccc4nc3n2Cc2ccco2)cc1	inactive
N#C/C(=C(/O)CSc1nnc(Cc2cccs2)n1C1CCCCC1)c1nc2ccccc2[nH]1	7.08 µM (active)
O=C(Nc1cccc(-c2nn[nH]n2)c1)c1ccc(Br)s1	inactive
CCOC(=O)N1CCN(C(=O)CN(c2cccc(C)c2)S(=O)(=O)c2ccccc2)CC1	inactive
CCc1cc2c(=O)c(-n3cnc4ccccc43)coc2cc1O	inactive
O=C(/C(=N/N=C/c1ccc(O)c(O)c1O)c1ccccc1)c1ccccc1	2.51 µM (active)
CCCOC(=O)CCCCC1SCC(NC(=O)OC)C1NC(=O)OC (stereo not given)	inactive
O=C(NCCC1=CCCCC1)C1CCCN(S(=O)(=O)c2cnc[nH]2)C1 (stereo not given)	inactive
Cc1c(C(=O)Nc2ccc3c4c(cccc24)CC3)cccc1[N+](=O)[O-]	inactive
Cc1nn(CC(=O)Nc2cccc(S(N)(=O)=O)c2)c(C)c1[N+](=O)[O-]	inactive
CC(C)CC(=O)NC(=S)Nc1nc(-c2ccc(Cl)cc2)cs1	inactive
N#C/C(=C\c1ccc(O)c(O)c1)C(=O)Nc1cccc2ncccc12	2.24 µM (active)
O=C(c1ccc(CS(=O)(=O)c2ccc(Br)cc2)o1)N1CCCC1	inactive
CCOC(=O)CN1C(=O)S/C(=C/c2ccc(O)c([N+](=O)[O-])c2)C1=O	inactive
CCCOc1ccc(-c2nc(C#N)c(N3CCN(CC)CC3)o2)cc1	inactive
